Experimental findings from PubChem BioAssay (NCI) are described below.

The panel holds about 83,000 compounds, 20% with a hit somewhere; the sample as a whole holds those more often.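 The endpoint reported here, percent growth, reads 100 for growth as untreated, 0 for no net growth and -100 for all cells dead.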 Values without a mark were called inactive. Active and inactive are the calls of the source.

This assay has as its system NCI-H460 lung. As to the kind of experiment: NCI-60 one-dose screen, 48 h (100 = growth as untreated, 0 = no growth, -100 = all killed). Particulars: 10 µM unless noted. The method, then:
Growth inhibition of the NCI-H460 human Non-Small Cell Lung tumor cell line is measured as a screen for anti-cancer activity. Cells are grown in 96 well plates and exposed to the test compound for 48 hours. Compounds are tested at a single concentration, which is 10^-5 M for most compounds. The reported endpoint is percent growth (GI% or GIPRCNT), where numbers from 0 - 100% represent growth inhibition, and numbers from -100% - 0 represent cell death. For example, a value of 40 represents 60% growth inhibition. A value of 0 means no net growth occurred over the course of the experiment. A value of -40 indicates 40% of cells at the beginning of the experiment died by the end of the experiment. A value of -100 means all cells are dead at the end of the experiment.
NCI-60 Human Tumor Cell Lines Screen was performed using the standard one-dose NCI protocol, which is described in more detail at https://dtp.cancer.gov/discovery_development/nci-60/default.htm.
Compounds with GIPRCNT values below 10 were considered active. Activity score was based on GIPRCNT using the following formula: […]
Score is 0 for GIPRCNT values of 100 or above, 50 for GIPRCNT values of 0, and 100 for GIPRCNT values of -100.
For the compound `Nc1ccccc1-c1ccc(-c2ccc(Cl)cc2)c2c1[nH]c1ccccc12`, the growth is 88.6%. To `COc1ccc(CCN2CCC(CN(C)Cc3cnn(-c4ccccc4)c3)CC2)cc1` belongs 3.48% (active); to `Cc1ccc2cccc(Oc3ccc(Nc4ncnc5onc(-c6ccccc6)c45)cc3)c2n1`, 73.5%. The same measure for `COc1cc(/C=C2\CN(C)C/C(=C\c3cc(CN4CCOCC4)c(O)c(OC)c3)C2=O)cc(CN2CCOCC2)c1O`: 15.2%. To `COc1ccc(OC)c(/C=C/C(=O)c2c(C)nc3ccccc3c2/C=C/c2ccccc2)c1` belongs 28.6%. `O=c1oc2ccc(Br)cc2c(=O)n1-c1ccc(Cl)cc1F`: the growth was 2.87% (active).

As for `CCOC(=O)C1=C(C)N=c2s/c(=C\c3cc(Cl)ccc3O)c(=O)n2C1c1ccc(OC)cc1` (stereo not given), the growth was 91.6%. The same measure for `COc1ccc(C2Nc3nc(OC)n(C)c(=O)c3N=C3c4ccccc4C(=O)C32)cc1` (stereo not given): 97%; for `COc1ccc(N(C)c2nc(N)nc3sc4c(c23)CCCC4)cc1`: 3.58% (active). `COc1ccc(C(=O)Nc2ccc3nc(N4CCCCC4)cc(C)c3c2)cc1OC`: the growth was 51.9%. `O=C(Nc1ccc(N2CCNCC2)cc1)c1[nH]ncc1Nc1ncnc2sc3c(c12)CCC3`: the growth is -81.8% (active). The same measure for `O=C(Nc1ccc(Br)cc1F)c1cc(I)ccc1O`: 6.01% (active); for `CCOC(=O)C1(C(=O)OCC)N=C(c2ccccc2)C=C1c1ccccc1`: 104%; for `O=C(Nc1ccc(F)cc1F)c1cc(Br)ccc1O`: 4.52% (active). `NCCNc1nc2ccc(F)cc2c2c(=O)c3cc(F)ccc3sc12`: the growth was -54.7% (active). In the case of `COc1cc(/C=C/C(=O)c2c(C)nc3ccccc3c2/C=C/c2ccccc2)cc(OC)c1OC`, the growth was -33.3% (active). In the case of `O=C(c1nc2ccccc2[nH]1)C1C(c2cccc([N+](=O)[O-])c2)C2CC3CCCCC3N2[C@@]12C(=O)Nc1cc(Cl)ccc12` (stereo not given in full), the growth is 9.08% (active). The same measure for `O=C1N=c2ccccc2=C1c1sc(=Nc2ccccc2)n(Nc2ccccc2)c1O`: 101%. The same measure for `Cc1ccc2cc3c(N)c4c(C)ccc(C)c4nc3nc2c1`: 53%. Regarding `Clc1ccc(Oc2ccc(Nc3ncnc4onc(-c5ccccc5)c34)cc2)c(Cl)c1`, the growth is 101%. The same measure for `COc1ccc(N)c(-c2cc3c(c4c2[nH]c2ccc(OC)cc24)CCCC3)c1`: 83.1%. `Nc1ccc(-n2c(=O)oc3ccc(Cl)cc3c2=O)c(Cl)c1`: the growth was 2.28% (active). The same measure for `Cc1sc2ncn(CC(=O)Nc3ccc(S(N)(=O)=O)cc3)c(=O)c2c1C`: 105%; for `O=C(Nc1ccc(N2CCNCC2)cc1)c1[nH]ncc1Nc1cc(C2CC2)ncn1`: 38.9%; for `COc1ccc(-c2cn[nH]c2-c2ccc(OC)c(O)c2)cc1`: 76.6%. The same measure for `CCOc1ccc2c(c1)CN(Cc1ccc(Cl)cc1)CO2`: 40.1%; for `CCOC(=O)c1cc2c(n1Cc1cc(OC)c(OC)c(OC)c1)-c1oncc1CCC2`: 5.74% (active); for `O=C(Nc1ccc(-c2nc3ccc(NC(=O)c4ccc(Cl)cc4)cc3[nH]2)cc1)c1ccc(Cl)cc1`: 26.3%. The same measure for `COc1ccc(C2C3=C(COC3=O)N(CCO)c3cc4c(cc32)OCCO4)cc1` (stereo not given): 77.4%; for `CCN1C(=O)N(CC)C2C1NN=c1s/c(=C3\C(=O)N(C(C)C)c4ccccc43)c(=O)n12` (stereo not given): 5.6% (active); for `CN1C(=O)N(C)C2Nn3c(s/c(=C\c4ccc(Cl)cc4Cl)c3=O)=NC21` (stereo not given): 30.8%. Turning to `CN1CCN(Cc2ccc(C(=O)Nc3cncc(C#Cc4cnc5cccnn45)c3)cc2C(F)(F)F)CC1`, the growth is 49.2%.

Consider `CCOc1cc2c(cc1OCC)C(c1cc(C)c(O)c(C)c1)NCC2` (stereo not given), for which the growth was 100%. On to `O=C(Nc1ccc(Cl)cc1F)c1cc(I)ccc1O`, for which the growth was 15.7%. Turning to `CCOc1cccc(/C=N\Nc2nc(=O)cc(C(=O)OC)s2)c1O`, the growth is 44%. The same measure for `Cc1cccc2c(=O)c3c(sc12)c(NCCN)nc1ccccc13`: -75.3% (active); for `CCCCCCC(O)(c1ccc(F)cc1)C(CN1CCOCC1)c1ccccc1` (stereo not given): 16.1%; for `Oc1c(C(Nc2ccccn2)c2cccc(Oc3ccccc3)c2)ccc2cccnc12` (stereo not given): -86.3% (active). To `Cc1cc(OC(=O)c2ccc([N+](=O)[O-])cc2)nc2[nH]c(=O)sc12` belongs 105%. The same measure for `O=C(Nc1ccsc1C(=O)NC1CCCCC1)c1ccc(F)cc1`: 98.3%.
